{"source": "PubChem BioAssay (Tox21)", "note": "Where “and” joins values, the source holds several entries; their conditions need not be identical. Equal entries are not always repeated. Records with an inconclusive call do not appear. Unmarked numbers belong to inactive results. Calls of active or inactive are those of the source. Calls come from the whole dose curve; as a rule, active = well fitted activation curve with a large enough effect in the repeat runs; inconclusive = weak or mixed curves, or effect the other way; inactive = no such curve, though single readings can be large or run the other way. % is set by controls: 0 for no effect and ±100 for the full control effect; potency is the fitted concentration of half-maximal effect."}
{"experiment": "qHTS assay to identify small molecule agonists of the retinoic acid receptor (RAR) signaling pathway (AID 1159553)", "settings": "C3RL4 RARE luciferase reporter, agonist, 6 h; series mostly up to 73.3 µM; activation: at the top concentration", "text": "National Center for Advancing Translational Sciences [NCATS] NIH Chemical Genomics Center [NCGC] U.S. Environmental Protection Agency [EPA] National Institutes of Environmental Health Sciences [NIEHS] National Toxicology Program [NTP] Assay overview: All-trans Retinoic acid (atRA) is the potent natural metabolite of retinol and plays an important role in normal embryonic development and maintenance of cellular phenotype in adult animals. atRA is the activating ligand for the retinoic acid receptors (RARs) which form heterodimers with retinoid X receptors (RXRs) on the retinoic acid response element (RARE). Through activation of the RAR/RXRs nuclear receptors, atRA regulates the transcription of a large number of protein-coding genes and regulatory RNAs. Intracellular levels of atRA are controlled by the retinol signaling pathway (RSP) that regulates the biosynthesis and catabolism of atRA to maintain physiological levels. Chemicals that interfere with the RSP can cause abnormal intracellular levels of atRA and therefore are potential developmental toxicants. To assess compounds for the potential adverse effect on embryonic development through interfering with retinol signaling, a cell-based RARE luciferase reporter gene assay was used. C3RL4 cell line (OARSA/CFSAN/FDA, Laurel, MD) was used to screen Tox21 10K compound library for identifying activators of the RSP.\nAssay Protocol Summary: C3RL4 cells were seeded at 1,000/well in 5 uL of assay medium into white solid 1,536-well tissue culture plates (Greiner Bio-One North America Inc. Monroe, NC) using a Multidrop Combi (Thermo Scientific, Waltham, MA) dispenser. After incubation at 37 C and 5% CO2 for an overnight, 23 nL of compounds dissolved in DMSO, positive control or DMSO only were transferred by a Pintool station (Kalypsys, San Diego, CA). After 6 hr incubation at 37 C and 5% CO2, 5 uL of Amplite Luciferase reagent (AAT Bioquest Inc. Sunnyvale, CA) was added to each assay plate using a Flying Reagent Dispenser (FRD) (Aurora Discovery, San Diego, CA). Luminescence was quantified on a ViewLux plate reader (PerkinElmer, Waltham, MA) after 30 min incubation at room temperature."}
{"molecule": "Cc1ncc(CO)c(C=O)c1O", "activation": "-0.949%"}
{"molecule": "C#Cc1cccc(Nc2ncnc3cc(OCCOC)c(OCCOC)cc23)c1", "activation": "-3.93%"}
{"molecule": "O=C(O)C(S)C(S)C(=O)O", "note": "(stereo not given)", "activation": "1.2%"}
{"molecule": "C=CC1CC2C=CC1C2", "note": "(stereo not given)", "activation": "0.518%"}
{"molecule": "CCCCC(CC)COC(=O)COc1ccc(Cl)cc1Cl", "note": "(stereo not given)", "activation": "-10.6% [at 94.8 µM]"}
{"molecule": "CCOC(=O)C(=O)CCc1ccccc1", "activation": "1.09%"}
{"molecule": "CCCOC(C(=O)OC1CCN(C)CC1)(c1ccccc1)c1ccccc1", "activation": "-7.03%"}
{"molecule": "CC1CCC(=O)C1=O", "note": "(stereo not given)", "activation": "4.22% [at 94.8 µM]"}
{"molecule": "CN(C)c1ccc(/C=C/c2ccc([N+](=O)[O-])cc2)cc1", "Potency": "219 nM (active)"}
{"molecule": "COC(C)OC", "activation": "-3.1%"}
{"molecule": "C[C@@H]1C[C@H]2[C@@H]3CCC4=CC(=O)C=C[C@]4(C)[C@@]3(F)[C@@H](O)C[C@]2(C)[C@@]1(O)C(=O)COC(=O)c1ccncc1", "activation": "-12.4%"}
{"molecule": "OCCN1CCN(CCCN2c3ccccc3C=Cc3ccccc32)CC1", "activation": "-6.84%"}
{"molecule": "O=CC1CC=CCC1", "note": "(stereo not given)", "activation": "0.693%"}
{"molecule": "CCOC(=O)C1=C[C@]2(CC)CCCN3CCc4c(n1c1ccccc41)[C@@H]32", "activation": "-8.09%"}
{"molecule": "CC(=O)OC[C@H]1O[C@@H](n2ncc(=O)[nH]c2=O)[C@H](OC(C)=O)[C@@H]1OC(C)=O", "activation": "0.438%"}
{"molecule": "Brc1c2ccccc2cc2ccccc12", "activation": "3.45% [at 94.8 µM]"}
{"molecule": "O=C1CCC(=O)O1", "activation": "0.12% [at 94.8 µM]"}
{"molecule": "CCc1c(C(=O)NN2CCCCC2)nn(-c2ccc(Cl)cc2Cl)c1-c1ccc(Br)cc1", "activation": "-7.91%"}
{"molecule": "C=CCOc1ccccc1OCC(O)CNC(C)C", "note": "(stereo not given)", "activation": "1.14%"}
{"molecule": "C#C[C@]1(O)CC[C@H]2[C@@H]3CCc4cc(OC5CCCC5)ccc4[C@H]3CC[C@@]21C", "activation": "-10.5%"}
{"molecule": "Cc1ccc(C(=O)Oc2ccc(C(O)CNC(C)(C)C)cc2OC(=O)c2ccc(C)cc2)cc1", "note": "(stereo not given)", "activation": "-3.97%"}
{"molecule": "COCC(C)OC(C)=O", "note": "(stereo not given)", "activation": "2.59%"}
{"molecule": "CC(C)(C)OCC1CO1", "note": "(stereo not given)", "activation": "0.403% [at 94.8 µM]"}
{"molecule": "Cc1cc(N)c2cc(NC(=O)Nc3ccc4nc(C)cc(N)c4c3)ccc2n1", "activation": "-6.19%"}
{"molecule": "O=C(O)c1ccc(S(=O)(=O)O)cc1C(=O)O", "activation": "-2.07%"}
{"molecule": "CCCCCCCCO[C@@H]1O[C@H](CO)[C@@H](O)[C@H](O)[C@H]1O", "activation": "0.746%"}
{"molecule": "C=CC(=O)OCCOCCOCCOCCOC(=O)C=C", "Potency": "19.4 µM (active) and 17.1 µM (active)"}
{"molecule": "COc1ccc(S(=O)(=O)N2C(=O)[C@@](c3ccccc3OC)(N3C[C@H](O)C[C@H]3C(=O)N(C)C)c3cc(Cl)ccc32)c(OC)c1", "activation": "-13.8%"}
{"molecule": "O=C1c2ccccc2S(=O)(=O)N1CCCCN1CCN(c2ncccn2)CC1", "activation": "3.99%"}
{"molecule": "COCCCN1CCC(NC(=O)c2cc(Cl)c(N)c3c2OCC3)CC1", "activation": "0.522%"}
{"molecule": "CC(C)(O)c1ccc(CNC(=O)c2cccnc2Oc2ccc(F)cc2)cc1", "activation": "1.37%"}
{"molecule": "C=C(C)C(=O)OCCO", "activation": "0.688% [at 94.8 µM]"}
{"molecule": "O=P(O)(OCc1ccccc1)OCc1ccccc1", "activation": "0.956%"}
{"molecule": "CN(C)c1ccc(CCO)cc1", "activation": "5.61%"}
{"molecule": "NC(=O)C(c1ccccc1)(c1ccccc1)[C@@H]1CCN(CCc2ccc3c(c2)CCO3)C1", "activation": "-14.9%"}
{"molecule": "COc1cccc(N(C)C(=S)Oc2ccc3c(c2)CCCC3)n1", "activation": "1.32%"}
{"molecule": "C=CC(=O)OCCOc1ccccc1", "activation": "0.586%"}
{"molecule": "CCCCCCCCCCCc1ccccc1", "activation": "-0.283%"}
{"molecule": "Nc1ccc([N+](=O)[O-])c(C(F)(F)F)c1", "activation": "-1.83%"}
{"molecule": "CNC(=O)CN(CCN(CCN(CC(=O)[O-])CC(=O)NC)CC(=O)[O-])CC(=O)[O-].O.[Gd+3]", "activation": "-3.21%"}
